# BAZ2B block – qHTS Assay for Inhibitors of BAZ2B; Bromodomain adjacent to zinc finger domain protein 2B (Homo sapiens), Q9UIF8; AlphaScreen BAZ2B-H3K14Ac peptide displacement; Potency, µM (highest dose often 114 µM), without a hit: at the highest dose activity change, negative = inhibition, usual class: inhibitors; 4.4% of 360,000 active; AID 504333, 2011; further: on the % scale 0 is the no-effect control and ±100 the full control effect; nearly all actives have a fitted effect of over 60% in size
#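 Multi-concentration screen (max 110 uM) measuring displacement of acetylated histone H3 peptide from BAZ2B by AlphaScreen, using 50 nM protein, 50 nM peptide and 10 ug/mL streptavidin donor plus Ni-chelate acceptor beads.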
# GLS inhibitor – qHTS for Inhibitors of Glutaminase (GLS). Glutaminase kidney isoform, mitochondrial (Homo sapiens), O94925. GLS enzymatic activity, qHTS titration. Potency, µM (doses to about 45.5 µM), for the others: at the highest dose activity change, negative = inhibition, most hits filed as inhibitors. 0.21% of 410,000 active; further: on the % scale 0 is the no-effect control and ±100 the full control effect
#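 hKGA; 45 mM KH2PO4 pH 8.2 + 0.02% Tween-20; cpd via pin tool; 1 mM Gln soln; GluOx/HRP/Amplex Red; RT 30 min; fluor. t0 & final.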
# JMJD2A Tudor inh – qHTS Assay for Inhibitors of JMJD2A-Tudor Domain; Lysine-specific demethylase 4A (Homo sapiens), O75164; AID 504339, 2011; AlphaScreen JMJD2A-Tudor / H3K4me3 peptide binding; Potency, µM (highest dose often 114 µM), for the others: at the top dose activity change, negative = inhibition, actives largely listed as inhibitors; 4.4% of 390,000 active; further: on the % scale 0 is the no-effect control and ±100 the full control effect; nearly all actives have a fitted effect of over 50% in size
# HP1b chromo inh – HTS for Inhibitors of HP1-beta Chromodomain Interactions with Methylated Histone Tails. Chromobox protein homolog 1 (Homo sapiens), P83916. Potency, µM (titrated, usually from 114 µM), without a hit: at the highest dose activity change, negative = inhibition, usual class: inhibitors. AID 540317, 2011. AlphaScreen HP1-beta / biotin-H3K9me3 peptide binding. 0.56% of 390,000 active; further: nearly all actives have a fitted effect of over 70% in size
# Target sequence (P83916 whole entry, looked up): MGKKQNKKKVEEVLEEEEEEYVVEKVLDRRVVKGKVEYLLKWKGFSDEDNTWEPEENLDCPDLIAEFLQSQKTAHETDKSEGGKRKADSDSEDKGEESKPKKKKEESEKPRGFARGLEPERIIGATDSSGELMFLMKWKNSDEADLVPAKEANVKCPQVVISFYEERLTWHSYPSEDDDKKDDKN
#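 Compound inhibition of the preformed complex between 50 nM HP1-beta and 50 nM biotinylated H3K9me3 peptide was read by AlphaScreen. Buffer was PBS pH 7.4 with 0.01% Tween-20. Incubations ran 30 min at room temperature, with 10 ug/mL donor/acceptor beads.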
# G9a block – qHTS Assay for Inhibitors of Histone Lysine Methyltransferase G9a | G9a H3K9 monomethylation, AlphaScreen, 2 h | Histone-lysine N-methyltransferase EHMT2 (Homo sapiens), Q96KQ7 | AID 504332, 2011 | 8.8% of 350,000 active | Potency, µM (doses to about 102 µM), inactives show at the highest dose activity, negative = inhibition, actives largely listed as inhibitors; further: on the % scale 0 is the no-effect control and ±100 the full control effect; nearly all actives have a fitted effect of over 75% in size
# Target sequence (Q96KQ7 913-1193 limits assumed): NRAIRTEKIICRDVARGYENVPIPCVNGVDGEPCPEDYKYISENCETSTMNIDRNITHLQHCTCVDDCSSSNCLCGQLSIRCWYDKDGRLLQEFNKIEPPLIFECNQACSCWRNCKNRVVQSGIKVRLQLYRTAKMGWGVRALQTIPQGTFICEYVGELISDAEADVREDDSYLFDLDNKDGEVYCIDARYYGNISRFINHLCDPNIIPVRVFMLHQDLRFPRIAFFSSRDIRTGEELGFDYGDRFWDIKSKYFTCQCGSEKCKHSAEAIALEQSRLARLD
#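 Methyltransferase reactions run at room temperature for 2 h (20 nM enzyme, 500 nM biotin-H3K9 peptide, 20 uM SAM) after a 15 min compound preincubation; product detected by AlphaScreen beads and anti-H3K9me1 antibody.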
# * hit, by the source's call; ? = inconclusive; . = no result given; [ ] = dose if it differs, or a comment. Most compounds without a hit are left out; they make up all but 10% or so of the library. The call rests on the fitted dose curve; in most records, active means well fitted curve in the direction sought with a large enough effect; inconclusive means small, poorly fitted or top-dose-only effect, or another doubt; inactive means no such curve, though single readings can be large; an effect the other way counts as inactive or inconclusive. Potency means the concentration at half of the fitted maximal effect.
SMILES,BAZ2B block,GLS inhibitor,JMJD2A Tudor inh,HP1b chromo inh,G9a block
O=C(Nc1cccc(C(F)(F)F)c1)c1cccnc1N1CCN(c2ccccc2)CC1,50µM*,10%,79µM*,14%,?
COc1ccccc1C1CCN(c2ccc(CO)cc2[N+](=O)[O-])CC1,?,-3%,56µM*,?,35µM*
CC1(C(=O)NCc2ccccc2Br)CCN1C(=O)C1(c2ccc(Cl)cc2)CC1 (stereo not given),.,-13%,.,.,.
CCc1ccc(NS(=O)(=O)c2ccc3[nH]cc(C(=O)N4CCc5ccccc54)c(=O)c3c2)cc1,?,-3%,?,?,50µM*
COc1ccc(-c2c3c(=O)n(C)c(=O)n(C)c3cn2C2CCCCC2)cc1,50µM*,27%,?,?,?
COc1ccc(CN2CCCCC2C(=O)Nc2ccc(OC)c(OC)c2)cc1OC (stereo not given),-9%,-21%,-18%,16%,-9%
O=C(CCc1nnc2n(Cc3ccc(F)cc3)c(=O)c3ccccc3n12)NCCCN1CCOCC1,10%,-5%,-20%,21%,0%
CCCCN(C(=O)CN1CCOCC1)c1c(N)n(CC(C)C)c(=O)[nH]c1=O,-1%,4%,-4%,18%,7%
CCOCCc1c(O)nc(SCCOc2ccc(C)c(C)c2)[nH]c1=O,?,-26%,-7%,27%,-7%
CCS(=O)(=O)c1ccc2c(c1)N(S(=O)(=O)c1cccs1)CC(C(=O)O)O2 (stereo not given),-3%,-2%,-20%,5%,16%
COc1ccc(Nc2nc(N)nc(CSC(=S)N3CCOCC3)n2)cc1,-17%,2%,-25%,22%,-5%
CC(C)c1ccc(NC(=O)C(c2ccc3c(c2)OCO3)N2CCCCC2)cc1 (stereo not given),2%,1%,-14%,35%,?
N#Cc1cnc(SCCc2ccccc2)nc1N,-1%,-1%,-4%,64%,?
CCc1ccccc1NNC(=O)c1cc(C)on1,2%,9%,-10%,50%,3.2µM*
Cc1ccc(OCC(=O)N(C)CC(=O)Nc2ccc(N3CCOCC3)cc2)cc1,-8%,56%,-12%,10%,4%[0.501 µM]
CCN(C(=O)CN1C(=O)COc2ccc(S(=O)(=O)N3CCCCCC3)cc21)c1cccc(C)c1,-32%,-1%,?,-14%,13%
COC(=O)c1cccc(C(=O)N2CCCC(CCC(=O)N(C)CCc3ccccn3)C2)c1 (stereo not given),16%,-2%,-10%,59%,.
CCOc1ccc(N/C(C)=C\C(=O)c2ccc3c(c2)OCCO3)cc1,25µM*,-3%,?,-21%,.
Cc1ccc(S(=O)(=O)Nc2cc(C)c(O)cc2C)cc1,-21%,-26%,-16%,23%,50µM*
COc1ccc(CNC(=O)CCc2nc3cc(S(=O)(=O)N(C)C)ccc3n2C)cc1OC,-1%,-7%,-5%,16%,-11%[0.0925 µM]
Cc1cc(N/N=C/c2ccccc2O)c2ccccc2n1,?,7%,?,-5%,.
O=C(CSc1nnc(-c2ccco2)o1)NCCc1ccccc1,11%,-4%,1%,18%,13%[12.7 µM]
Cc1onc(-c2ccccc2)c1C(=O)OCC(=O)NC(C)c1ccc(Cl)cc1 (stereo not given),1%,-2%,-7%,25%,-1%[59 µM]
O=C(/C=C/c1ccc(Cl)c([N+](=O)[O-])c1)Nc1ccc(N2CCCC2)c(Cl)c1,-16%,0%,-1%,24%,-3%[59 µM]
O=C(Oc1csc(=S)n1C(=O)c1ccccc1)c1ccccc1,?,31%,35µM*,50µM*,1µM*
SMILES,BAZ2B block,GLS inhibitor,JMJD2A Tudor inh,HP1b chromo inh,G9a block
COc1ccc(CNCC(O)COCc2cccs2)cc1 (stereo not given),?,0%,1.6µM*,-56%,?
COc1cc(CN(CCc2c(C)[nH]c3ccc(C)cc23)C(=S)NC(C)(C)C)cc(OC)c1OC,?,0%,50µM*,?,?
CCN1/C(=C/C=C/C=C/C=C/c2sc3ccccc3[n+]2CC)Sc2ccccc21,40µM*,?,20µM*,?,22µM*
COc1cccc(COC(=O)c2sc3nc4n(c(=O)c3c2C)CCC4)c1OC,-1%,-1%,-8%,23%,1%
COc1ccc(C)cc1NC(=O)c1c(C)oc2ncn(CC(C)C)c(=O)c12,-6%[57.1 µM],1%,-8%,27%,-23%[59 µM]
CC(C)(C)c1ccc(-c2nc(S(=O)(=O)c3ccccc3)c(N3CCOCC3)o2)cc1,?,-6%,?,-12%,?
CCOc1ccc(/C(O)=C2\C(=O)C(=O)N(CCOCCO)C2c2ccccc2OC)cc1 (stereo not given),-3%,5%,18µM*,-11%,17%[59 µM]
CCN1CCN(Cc2c(O)ccc3c2O/C(=C\c2ccccc2)C3=O)CC1,?,0%,-11%,42%,79µM*
Cn1c(CNS(=O)(=O)c2ccc(Br)cc2)n[nH]c1=S,5%,22%,7.9µM*,12%,22µM*
CCOC(=O)c1c(NC(=O)c2ccoc2C)sc(C(=O)N(C)C)c1C,8%,-2%,?,-8%,32µM*
O=[N+]([O-])c1cc(-c2ccc(C(=S)N3CCOCC3)o2)ccc1Cl,32µM*,-15%,40µM*,10µM*,1.8µM*
CCCCOC(=O)Sc1nc2ccccc2o1,25%,4%,11%,19%,25µM*
Nc1cccc2[nH]c(C(F)(F)F)nc12,56µM*,76%,?,?,28µM*
Cc1c(C)c2ccc(OCC(=O)N[C@@H](Cc3ccccc3)C(=O)O)cc2oc1=O,-16%,16µM*,-10%,69%,-8%[12.7 µM]
CC1(O)C(=O)c2ccccc2N(c2ccccc2)C1=O (stereo not given),2%,-6%,-4%,46%,4%[59 µM]
CC(/C=C1\SC(=S)N(NC(=O)c2ccncc2)C1=O)=C\c1ccccc1,?,2%,?,-14%,?
CC(/C=C/c1ccc(N(C)C)cc1)=N\N=C1\NC(=O)CC(C(=O)Nc2ccccc2)S1 (stereo not given),?,17%,?,-12%,?
